Measurements published in the supplement of paper PMC11732987, “Enantioselective OTUD7B fragment discovery through chemoproteomics screening and high-throughput optimisation” (Communications Chemistry, 2025).

Tests used:
Experiment in all cases: log2 ratio of Biotin-Ahx-Ub-VS probe labelling (fragment/DMSO); higher = less target engagement (more negative = stronger competition), active = hit call of the paper (q ≤ 0.05, log2 ratio ≤ -1)
Settings in all cases: compound concentration: 200 uM; treatment time: 3 h
USP42 = molecular target: T1, USP42 (UniProt Q9H9J4)
T1 sequence (whole entry): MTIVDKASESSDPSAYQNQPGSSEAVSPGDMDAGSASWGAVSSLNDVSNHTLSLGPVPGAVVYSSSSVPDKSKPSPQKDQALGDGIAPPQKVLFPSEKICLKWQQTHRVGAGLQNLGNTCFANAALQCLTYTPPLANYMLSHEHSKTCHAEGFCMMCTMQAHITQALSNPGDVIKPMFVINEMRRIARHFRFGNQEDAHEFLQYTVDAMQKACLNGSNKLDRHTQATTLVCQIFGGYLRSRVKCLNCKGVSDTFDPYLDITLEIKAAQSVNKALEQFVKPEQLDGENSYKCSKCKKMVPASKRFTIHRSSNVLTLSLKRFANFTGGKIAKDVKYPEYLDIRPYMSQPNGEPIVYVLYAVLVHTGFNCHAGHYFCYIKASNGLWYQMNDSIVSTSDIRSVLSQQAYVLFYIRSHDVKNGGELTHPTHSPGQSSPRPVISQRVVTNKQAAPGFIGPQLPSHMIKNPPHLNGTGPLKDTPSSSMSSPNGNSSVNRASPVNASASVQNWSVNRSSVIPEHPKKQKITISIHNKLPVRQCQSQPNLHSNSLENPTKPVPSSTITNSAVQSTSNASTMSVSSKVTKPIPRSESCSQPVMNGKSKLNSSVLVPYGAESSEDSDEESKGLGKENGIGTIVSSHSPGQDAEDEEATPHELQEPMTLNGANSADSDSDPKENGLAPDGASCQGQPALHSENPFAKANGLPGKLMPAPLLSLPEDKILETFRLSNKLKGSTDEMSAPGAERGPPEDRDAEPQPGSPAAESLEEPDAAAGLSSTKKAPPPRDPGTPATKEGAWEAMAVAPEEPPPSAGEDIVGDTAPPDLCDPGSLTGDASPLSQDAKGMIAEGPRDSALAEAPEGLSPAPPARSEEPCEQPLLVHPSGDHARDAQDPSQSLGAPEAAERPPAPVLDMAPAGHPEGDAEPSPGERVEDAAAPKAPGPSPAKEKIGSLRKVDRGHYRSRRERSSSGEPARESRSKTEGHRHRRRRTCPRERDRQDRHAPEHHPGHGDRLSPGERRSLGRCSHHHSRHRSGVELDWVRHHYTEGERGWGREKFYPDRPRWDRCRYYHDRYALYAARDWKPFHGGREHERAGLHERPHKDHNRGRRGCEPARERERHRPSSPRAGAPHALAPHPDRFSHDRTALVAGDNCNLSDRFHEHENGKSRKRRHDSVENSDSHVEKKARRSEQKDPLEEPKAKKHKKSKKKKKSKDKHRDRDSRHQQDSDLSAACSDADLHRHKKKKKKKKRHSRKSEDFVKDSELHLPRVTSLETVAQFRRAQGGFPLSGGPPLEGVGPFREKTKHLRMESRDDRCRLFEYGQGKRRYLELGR
Summary of the method: (§1)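 Using Biotin-Ahx-Ub-VS at 0.5 µM final for 1 h, DUBs were labelled in HEK293T lysate (495 µg per sample) that had first been treated in triplicate with fragment at 200 µM or vehicle for 3 h. NeutrAvidin enrichment, LysC and trypsin digestion and diaPASEF LC-MS/MS followed. Spectronaut label-free quantities were global-median-normalised. Values are average log2 fragment/vehicle ratios by unpaired t-test, using proteins with ≥2 unique peptides.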

USP46 = USP46 (UniProt P62068)
USP46, sequence (P62068 whole entry): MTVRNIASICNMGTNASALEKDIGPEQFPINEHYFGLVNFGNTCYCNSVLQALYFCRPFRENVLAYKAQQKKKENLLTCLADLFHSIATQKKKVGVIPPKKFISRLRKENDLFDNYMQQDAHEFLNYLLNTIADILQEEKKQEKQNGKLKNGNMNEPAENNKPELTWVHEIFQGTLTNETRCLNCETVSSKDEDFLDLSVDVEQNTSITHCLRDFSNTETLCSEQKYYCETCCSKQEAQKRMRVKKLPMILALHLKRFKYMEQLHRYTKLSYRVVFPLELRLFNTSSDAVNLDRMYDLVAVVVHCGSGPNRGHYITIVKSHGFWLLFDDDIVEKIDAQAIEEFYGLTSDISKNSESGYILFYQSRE
Summary of the method: as §1

USP47 = molecular target: T2, USP47 (UniProt Q96K76)
T2 sequence (whole entry): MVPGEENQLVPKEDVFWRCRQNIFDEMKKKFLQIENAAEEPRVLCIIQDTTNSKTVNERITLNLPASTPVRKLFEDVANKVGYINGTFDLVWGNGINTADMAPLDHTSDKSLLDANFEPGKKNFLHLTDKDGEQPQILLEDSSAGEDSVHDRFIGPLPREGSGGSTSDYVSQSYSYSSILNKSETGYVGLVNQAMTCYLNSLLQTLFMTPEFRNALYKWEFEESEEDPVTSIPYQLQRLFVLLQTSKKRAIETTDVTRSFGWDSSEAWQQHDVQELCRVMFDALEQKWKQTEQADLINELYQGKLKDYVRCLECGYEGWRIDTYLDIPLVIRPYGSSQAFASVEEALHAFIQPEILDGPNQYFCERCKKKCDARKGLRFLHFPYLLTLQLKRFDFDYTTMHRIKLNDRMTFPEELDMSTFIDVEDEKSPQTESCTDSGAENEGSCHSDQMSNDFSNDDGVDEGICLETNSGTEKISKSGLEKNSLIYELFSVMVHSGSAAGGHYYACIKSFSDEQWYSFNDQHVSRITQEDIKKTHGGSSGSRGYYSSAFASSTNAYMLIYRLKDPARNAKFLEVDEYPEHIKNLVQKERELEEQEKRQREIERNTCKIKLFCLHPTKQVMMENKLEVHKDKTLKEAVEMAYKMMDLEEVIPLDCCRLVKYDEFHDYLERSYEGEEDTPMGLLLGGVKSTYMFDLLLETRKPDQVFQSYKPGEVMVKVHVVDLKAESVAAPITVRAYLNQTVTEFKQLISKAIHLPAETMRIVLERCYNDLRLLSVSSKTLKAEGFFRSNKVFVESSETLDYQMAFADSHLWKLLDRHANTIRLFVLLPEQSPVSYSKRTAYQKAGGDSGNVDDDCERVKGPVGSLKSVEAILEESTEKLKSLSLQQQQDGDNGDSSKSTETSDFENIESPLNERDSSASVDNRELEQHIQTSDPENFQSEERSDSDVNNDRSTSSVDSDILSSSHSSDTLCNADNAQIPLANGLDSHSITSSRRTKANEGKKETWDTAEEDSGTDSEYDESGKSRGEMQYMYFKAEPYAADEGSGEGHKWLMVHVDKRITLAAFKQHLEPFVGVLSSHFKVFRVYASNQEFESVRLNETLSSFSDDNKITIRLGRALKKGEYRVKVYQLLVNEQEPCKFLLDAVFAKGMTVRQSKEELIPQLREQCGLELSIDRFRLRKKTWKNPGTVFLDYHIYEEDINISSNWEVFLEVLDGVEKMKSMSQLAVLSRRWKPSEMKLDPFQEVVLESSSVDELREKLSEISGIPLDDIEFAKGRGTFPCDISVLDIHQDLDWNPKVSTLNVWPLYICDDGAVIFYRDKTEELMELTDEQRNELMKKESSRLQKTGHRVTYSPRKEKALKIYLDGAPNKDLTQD
Summary of the method: as §1

USP48 = molecular target: T3, USP48 (UniProt Q86UV5)
T3 sequence (whole entry): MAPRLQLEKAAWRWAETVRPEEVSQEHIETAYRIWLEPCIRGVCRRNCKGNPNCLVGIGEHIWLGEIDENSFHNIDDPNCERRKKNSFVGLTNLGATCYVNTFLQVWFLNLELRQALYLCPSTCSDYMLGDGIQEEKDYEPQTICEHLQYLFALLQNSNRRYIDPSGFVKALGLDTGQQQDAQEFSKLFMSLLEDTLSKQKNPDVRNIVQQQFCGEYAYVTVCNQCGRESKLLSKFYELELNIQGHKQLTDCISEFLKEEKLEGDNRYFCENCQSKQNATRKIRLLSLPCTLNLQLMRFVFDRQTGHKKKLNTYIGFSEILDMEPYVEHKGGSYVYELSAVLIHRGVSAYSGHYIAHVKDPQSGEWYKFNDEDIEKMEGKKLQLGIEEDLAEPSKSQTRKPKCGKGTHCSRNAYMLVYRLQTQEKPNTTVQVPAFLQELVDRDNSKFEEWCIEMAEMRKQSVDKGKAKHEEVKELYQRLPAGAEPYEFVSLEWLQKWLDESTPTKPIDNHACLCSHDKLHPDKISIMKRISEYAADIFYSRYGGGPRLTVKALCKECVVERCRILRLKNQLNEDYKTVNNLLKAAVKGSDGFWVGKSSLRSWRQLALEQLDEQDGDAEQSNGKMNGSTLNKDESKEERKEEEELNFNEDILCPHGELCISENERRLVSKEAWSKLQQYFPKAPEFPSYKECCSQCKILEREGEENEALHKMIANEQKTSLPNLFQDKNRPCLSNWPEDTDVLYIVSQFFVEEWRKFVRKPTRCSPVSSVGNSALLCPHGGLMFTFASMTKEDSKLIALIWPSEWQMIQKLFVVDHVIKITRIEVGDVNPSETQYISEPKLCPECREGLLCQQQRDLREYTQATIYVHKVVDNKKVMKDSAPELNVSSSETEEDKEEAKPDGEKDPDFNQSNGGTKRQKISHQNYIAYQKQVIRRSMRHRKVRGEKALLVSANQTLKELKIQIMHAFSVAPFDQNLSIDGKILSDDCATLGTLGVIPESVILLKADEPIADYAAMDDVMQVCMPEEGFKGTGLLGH
Summary of the method: as §1

USP5 = molecular target: T4, USP5 (UniProt P45974)
T4 sequence (whole entry): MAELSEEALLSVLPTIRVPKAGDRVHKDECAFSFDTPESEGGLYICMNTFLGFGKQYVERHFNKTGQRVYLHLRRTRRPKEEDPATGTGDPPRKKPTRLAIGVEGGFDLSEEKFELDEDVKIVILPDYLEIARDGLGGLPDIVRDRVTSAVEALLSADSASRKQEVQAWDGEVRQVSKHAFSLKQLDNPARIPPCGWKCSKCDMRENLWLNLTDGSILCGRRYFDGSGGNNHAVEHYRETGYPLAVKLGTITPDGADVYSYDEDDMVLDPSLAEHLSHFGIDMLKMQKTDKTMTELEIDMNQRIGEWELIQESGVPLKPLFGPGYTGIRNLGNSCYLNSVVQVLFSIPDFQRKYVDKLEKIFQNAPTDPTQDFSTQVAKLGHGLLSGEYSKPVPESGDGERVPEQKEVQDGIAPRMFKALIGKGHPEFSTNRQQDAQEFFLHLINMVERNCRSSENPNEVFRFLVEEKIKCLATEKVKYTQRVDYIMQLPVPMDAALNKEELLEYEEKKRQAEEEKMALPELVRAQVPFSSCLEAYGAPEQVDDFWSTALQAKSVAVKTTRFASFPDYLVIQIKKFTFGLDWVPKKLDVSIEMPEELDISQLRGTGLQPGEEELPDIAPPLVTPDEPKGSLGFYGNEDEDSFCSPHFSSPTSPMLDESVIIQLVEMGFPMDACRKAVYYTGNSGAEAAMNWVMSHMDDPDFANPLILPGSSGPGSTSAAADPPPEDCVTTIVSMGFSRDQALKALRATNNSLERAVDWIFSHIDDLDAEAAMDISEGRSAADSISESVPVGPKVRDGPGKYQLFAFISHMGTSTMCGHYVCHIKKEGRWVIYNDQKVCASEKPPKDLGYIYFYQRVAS
Summary of the method: as §1

USP54 = USP54 (UniProt Q70EL1)
USP54, sequence (Q70EL1 whole entry): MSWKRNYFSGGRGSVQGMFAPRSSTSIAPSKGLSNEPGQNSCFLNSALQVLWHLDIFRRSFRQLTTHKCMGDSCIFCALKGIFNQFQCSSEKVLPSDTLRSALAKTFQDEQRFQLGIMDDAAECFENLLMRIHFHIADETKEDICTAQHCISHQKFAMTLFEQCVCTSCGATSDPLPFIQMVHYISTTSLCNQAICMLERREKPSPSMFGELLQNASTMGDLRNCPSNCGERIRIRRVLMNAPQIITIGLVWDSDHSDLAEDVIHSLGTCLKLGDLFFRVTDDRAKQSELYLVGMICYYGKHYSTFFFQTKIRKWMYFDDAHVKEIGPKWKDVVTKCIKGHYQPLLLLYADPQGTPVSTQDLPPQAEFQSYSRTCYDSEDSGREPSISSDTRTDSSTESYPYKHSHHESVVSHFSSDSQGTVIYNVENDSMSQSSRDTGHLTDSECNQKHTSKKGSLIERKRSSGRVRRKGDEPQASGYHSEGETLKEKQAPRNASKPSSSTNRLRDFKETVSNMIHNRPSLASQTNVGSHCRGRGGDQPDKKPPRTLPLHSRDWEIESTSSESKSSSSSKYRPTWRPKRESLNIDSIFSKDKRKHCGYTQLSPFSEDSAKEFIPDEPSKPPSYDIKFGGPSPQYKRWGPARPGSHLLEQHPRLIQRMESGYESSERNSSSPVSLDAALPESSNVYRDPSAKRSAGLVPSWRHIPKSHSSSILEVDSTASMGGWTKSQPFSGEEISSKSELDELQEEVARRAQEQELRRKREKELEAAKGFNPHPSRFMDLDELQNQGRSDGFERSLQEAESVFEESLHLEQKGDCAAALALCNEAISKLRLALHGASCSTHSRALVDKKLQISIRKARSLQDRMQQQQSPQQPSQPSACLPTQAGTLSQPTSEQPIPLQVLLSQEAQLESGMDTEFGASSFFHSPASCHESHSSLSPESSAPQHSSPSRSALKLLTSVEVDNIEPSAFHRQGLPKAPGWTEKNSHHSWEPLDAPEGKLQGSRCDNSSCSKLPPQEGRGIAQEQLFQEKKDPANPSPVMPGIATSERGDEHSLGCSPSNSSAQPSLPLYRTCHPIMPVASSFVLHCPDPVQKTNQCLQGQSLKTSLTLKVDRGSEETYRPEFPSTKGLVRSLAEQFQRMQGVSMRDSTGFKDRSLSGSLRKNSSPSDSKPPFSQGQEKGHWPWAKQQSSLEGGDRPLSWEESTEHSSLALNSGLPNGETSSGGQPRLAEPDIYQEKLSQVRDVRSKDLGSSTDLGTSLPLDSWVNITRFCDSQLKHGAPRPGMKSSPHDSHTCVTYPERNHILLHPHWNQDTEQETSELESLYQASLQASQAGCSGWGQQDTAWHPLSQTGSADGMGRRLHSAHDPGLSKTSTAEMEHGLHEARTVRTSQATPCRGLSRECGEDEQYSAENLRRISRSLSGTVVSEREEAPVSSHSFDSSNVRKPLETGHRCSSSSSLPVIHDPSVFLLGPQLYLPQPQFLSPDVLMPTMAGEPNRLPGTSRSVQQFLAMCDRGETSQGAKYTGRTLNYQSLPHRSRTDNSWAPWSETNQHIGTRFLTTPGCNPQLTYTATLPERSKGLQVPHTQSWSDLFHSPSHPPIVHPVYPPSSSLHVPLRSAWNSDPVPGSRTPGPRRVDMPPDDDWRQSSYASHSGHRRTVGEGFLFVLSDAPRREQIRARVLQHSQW
Summary of the method: as §1

USP7 = USP7 (UniProt Q93009)
USP7, sequence (Q93009 whole entry, looked up): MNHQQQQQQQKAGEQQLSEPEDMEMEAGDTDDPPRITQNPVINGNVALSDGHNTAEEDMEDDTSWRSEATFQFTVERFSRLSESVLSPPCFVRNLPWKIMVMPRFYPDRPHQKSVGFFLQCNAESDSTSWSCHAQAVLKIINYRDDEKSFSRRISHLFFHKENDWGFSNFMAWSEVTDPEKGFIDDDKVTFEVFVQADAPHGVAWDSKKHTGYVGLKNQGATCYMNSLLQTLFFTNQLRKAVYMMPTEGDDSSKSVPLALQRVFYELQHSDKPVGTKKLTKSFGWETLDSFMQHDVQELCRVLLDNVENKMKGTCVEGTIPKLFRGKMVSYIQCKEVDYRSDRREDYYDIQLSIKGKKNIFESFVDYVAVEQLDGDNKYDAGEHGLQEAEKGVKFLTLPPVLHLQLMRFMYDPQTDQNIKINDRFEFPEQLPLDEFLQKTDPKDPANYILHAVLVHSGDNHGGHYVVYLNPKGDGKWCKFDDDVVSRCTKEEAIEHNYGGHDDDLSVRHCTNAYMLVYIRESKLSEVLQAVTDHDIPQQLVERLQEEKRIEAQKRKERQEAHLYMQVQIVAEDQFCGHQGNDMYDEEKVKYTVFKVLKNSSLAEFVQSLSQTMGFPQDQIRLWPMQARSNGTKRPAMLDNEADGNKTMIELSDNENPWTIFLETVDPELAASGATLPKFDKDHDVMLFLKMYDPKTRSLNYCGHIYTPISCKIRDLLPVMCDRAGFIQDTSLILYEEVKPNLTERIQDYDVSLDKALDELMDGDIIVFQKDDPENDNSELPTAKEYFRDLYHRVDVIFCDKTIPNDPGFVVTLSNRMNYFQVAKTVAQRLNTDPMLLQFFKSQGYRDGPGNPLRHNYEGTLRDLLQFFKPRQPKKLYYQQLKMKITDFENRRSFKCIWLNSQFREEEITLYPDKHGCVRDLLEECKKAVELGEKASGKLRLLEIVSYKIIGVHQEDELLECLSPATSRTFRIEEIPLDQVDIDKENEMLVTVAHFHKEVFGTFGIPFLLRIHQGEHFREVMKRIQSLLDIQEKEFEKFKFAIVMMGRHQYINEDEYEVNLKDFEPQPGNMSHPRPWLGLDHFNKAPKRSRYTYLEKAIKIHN
Summary of the method: as §1

USP8 = molecular target: T5, USP8 (UniProt P40818)
T5 sequence (whole entry): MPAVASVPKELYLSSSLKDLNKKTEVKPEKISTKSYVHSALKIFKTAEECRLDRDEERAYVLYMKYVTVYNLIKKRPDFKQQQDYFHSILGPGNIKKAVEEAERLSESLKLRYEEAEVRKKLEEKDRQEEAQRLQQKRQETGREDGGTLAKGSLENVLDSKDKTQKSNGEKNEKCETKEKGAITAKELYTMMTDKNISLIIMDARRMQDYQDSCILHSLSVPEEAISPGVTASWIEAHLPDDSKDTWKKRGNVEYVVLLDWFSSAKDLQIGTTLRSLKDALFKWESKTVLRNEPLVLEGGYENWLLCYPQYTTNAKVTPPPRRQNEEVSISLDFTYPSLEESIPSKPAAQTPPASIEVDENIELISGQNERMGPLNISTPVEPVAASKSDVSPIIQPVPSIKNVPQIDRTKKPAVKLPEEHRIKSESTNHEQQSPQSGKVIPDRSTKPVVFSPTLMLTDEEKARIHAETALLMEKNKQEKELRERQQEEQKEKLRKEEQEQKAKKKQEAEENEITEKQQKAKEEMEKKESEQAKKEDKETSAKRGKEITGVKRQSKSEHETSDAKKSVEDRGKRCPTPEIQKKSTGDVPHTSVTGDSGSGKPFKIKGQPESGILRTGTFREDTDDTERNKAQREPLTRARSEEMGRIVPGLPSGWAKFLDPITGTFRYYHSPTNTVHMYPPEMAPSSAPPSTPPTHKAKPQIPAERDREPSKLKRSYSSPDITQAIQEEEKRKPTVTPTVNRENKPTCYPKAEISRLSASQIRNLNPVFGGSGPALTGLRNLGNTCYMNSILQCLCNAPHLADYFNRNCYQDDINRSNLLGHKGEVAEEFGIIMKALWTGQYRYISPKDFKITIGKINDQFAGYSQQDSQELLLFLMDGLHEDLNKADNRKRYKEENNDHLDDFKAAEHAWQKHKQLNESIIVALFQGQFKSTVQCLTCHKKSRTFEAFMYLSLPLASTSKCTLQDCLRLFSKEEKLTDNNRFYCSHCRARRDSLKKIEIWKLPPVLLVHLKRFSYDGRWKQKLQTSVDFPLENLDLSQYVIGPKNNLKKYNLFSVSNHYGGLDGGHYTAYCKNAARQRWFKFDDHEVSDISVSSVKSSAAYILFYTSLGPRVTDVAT
Summary of the method: as §1

Measured: log2 ratio of Biotin-Ahx-Ub-VS probe labelling

Cl.O=C(CCl)N1CCn2ncc(O)c2C1
inactive: USP42 -0.139 | USP46 -0.686 | USP47 -0.0187 | USP48 -0.559 | USP5 0.0938 | USP54 0.44 | USP7 -0.81 | USP8 -0.577
